Measurements as given in PubChem BioAssay AID2620 (National Center for Advancing Translational Sciences (NCATS), 2010).
Results filed as inconclusive are left out. The call rests on the fitted dose curve; in most records, active means well fitted curve in the direction sought with a large enough effect; inconclusive means small, poorly fitted or top-dose-only effect, or another doubt; inactive means no such curve, though single readings can be large or run the other way.

target: Pyruvate kinase PKM (Homo sapiens) (UniProt P14618); assay: Secondary LDH Assay for Activators of Human Pyruvate Kinase M1 Isoform: for Probe SAR; conditions: purified hPK-M1, LDH-coupled NADH fluorescence kinetic; series mostly up to 58.2 µM; activity change, negative = inhibition: at the top concentration; further: % of control where 0% means no effect
Method in brief: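 10 nM hPK-M1 coupled to 1 uM LDH, with 0.1 mM PEP, 4.0 mM ADP, 0.2 mM NADH, 50 mM Tris pH 8.0, 200 mM KCl, 15 mM MgCl2 (final). NADH fluorescence depletion followed kinetically 3-6 min; initial rates normalized to uninhibited controls.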

Sequence of Pyruvate kinase PKM (Homo sapiens) (P14618 whole entry, looked up, canonical isoform): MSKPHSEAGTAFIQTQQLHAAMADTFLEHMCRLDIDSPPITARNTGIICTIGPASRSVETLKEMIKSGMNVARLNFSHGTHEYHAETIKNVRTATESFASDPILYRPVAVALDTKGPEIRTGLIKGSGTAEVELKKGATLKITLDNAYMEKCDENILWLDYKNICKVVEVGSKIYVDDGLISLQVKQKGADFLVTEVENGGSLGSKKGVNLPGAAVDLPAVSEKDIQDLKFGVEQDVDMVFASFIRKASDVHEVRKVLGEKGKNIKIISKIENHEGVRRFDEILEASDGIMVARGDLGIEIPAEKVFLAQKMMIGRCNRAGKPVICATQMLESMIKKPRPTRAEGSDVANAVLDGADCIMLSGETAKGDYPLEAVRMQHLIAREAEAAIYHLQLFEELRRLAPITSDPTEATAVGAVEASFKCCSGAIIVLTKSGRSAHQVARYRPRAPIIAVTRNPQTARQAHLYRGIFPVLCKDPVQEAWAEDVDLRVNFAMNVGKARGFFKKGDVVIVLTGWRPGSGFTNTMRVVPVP

Activity change, negative = inhibition, inactive:
CC(=O)N1CCc2cc(S(=O)(=O)Nc3ccc(C)c(C)c3)ccc21 8.26%
O=C1CCc2cc(S(=O)(=O)Nc3cccc(-c4ccccc4)c3)ccc2N1 5.22%
O=C1c2ccccc2C(=O)N1c1cccc2cnccc12 -2.27%
Cc1ccccc1Nc1c(-c2ccc(Cl)s2)nc2ccccn12 -1.95%
Cc1ccc(NS(=O)(=O)c2ccc3c(c2)CC(=O)N3C)cc1C 3.41%
Cc1ccc(NS(=O)(=O)c2cc3c(cc2N2CCC2)NC(=O)CC3)cc1C -3.5%
O=C1c2ccccc2C(=O)N1c1cnc2ccccc2c1 -5.54%
O=C1CCc2cc(S(=O)(=O)Nc3cccc4ccccc34)ccc2N1 8.49%
Cc1cc(C)n2c(Nc3ccccc3)c(-c3ccc(C)o3)nc2n1 2.62%
Cc1ccc(NS(=O)(=O)c2ccc3c(c2)CCN(C(=O)C(F)(F)F)C3)cc1C 0.987%
O=C1CCc2cc(S(=O)(=O)Nc3cc(F)cc(Cl)c3)c(F)cc2N1 2.41%
